From PubChem BioAssay
Cav3 T inh – human Cav3.2 channel inhibition, primary screen. B-score at 10 µM. actives 4% (n = 100,000). Cav3.2-expressing cells, Fluo-4 calcium fluorescence FDSS; active compounds read low. O95180;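 active = single-dose well whose peak fluorescence ratio is a statistical outlier from its plate by either plate-standardised score or position-corrected B-score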
CYP2C19 inh – human CYP2C19 inhibition; CYP2C19 Supersomes, luciferin-H EGE luminescence, 30 min; inhibition, % at 5 µM; actives 21% (n = 96,000); AID 778;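 active = CYP2C19 inhibition above a set limit at 5 µM in the primary screen, cut at about 50% in these data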;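 also: plate controls were negative control wells for no effect and 2.5 mM tranylcypromine positive control for full effect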
Target sequence (P33261 whole entry, looked up): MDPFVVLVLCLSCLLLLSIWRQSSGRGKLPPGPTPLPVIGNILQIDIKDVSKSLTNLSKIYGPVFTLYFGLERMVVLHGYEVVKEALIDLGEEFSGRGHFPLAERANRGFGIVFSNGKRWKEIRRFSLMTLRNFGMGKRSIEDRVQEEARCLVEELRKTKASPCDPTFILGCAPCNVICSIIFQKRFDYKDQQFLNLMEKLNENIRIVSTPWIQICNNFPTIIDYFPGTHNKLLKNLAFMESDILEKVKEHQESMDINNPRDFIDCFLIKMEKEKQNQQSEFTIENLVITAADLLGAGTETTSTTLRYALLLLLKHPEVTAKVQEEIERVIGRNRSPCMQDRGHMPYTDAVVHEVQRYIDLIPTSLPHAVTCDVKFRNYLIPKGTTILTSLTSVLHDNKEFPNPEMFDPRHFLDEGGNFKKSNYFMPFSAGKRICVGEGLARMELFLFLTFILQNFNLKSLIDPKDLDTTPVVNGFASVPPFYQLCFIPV
Pyk2 oligo antag – antagonists of human Pyk2 oligomerization; Q14289; z-score (the deposit names both 25 µM and 10 µM); actives 0.83% (n = 99,000); Q293 cells, Pyk2 FERM NanoBiT luminescence; active compounds read low;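 active = Z-score of -3 or lower, scaled per plate to the spread of control and sample wells; inactive = z-score above -3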;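 also: negative z-score means lost luminescence so less FERM oligomerization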
CYP2C9 inh – human CYP2C9 inhibition. P11712. CYP2C9 Supersomes, luciferin-H conversion, luminescence. inhibition, % at 5 µM. actives 20% (n = 96,000);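 active = blocking of liver enzyme CYP2C9 beyond about 50% at 5 µM, limit read from the data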
CYP2C9 activ – CYP2C9 (human) activation; recombinant CYP2C9, luciferin-H conversion, luminescence; active compounds read high; factor 1 = untreated enzyme, 0 = blocked; actives 1.4% (n = 96,000); P11712; activation factor at 5 µM; AID 1024;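 active = activation factor of 2 or more for CYP2C9 at a 5 µM dose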;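 also: 0 = sulfaphenazole-blocked wells and 1 = vehicle-only wells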
CYP2C19 activ – activators of human cytochrome P450 2C19; P33261; recombinant CYP2C19, luciferin-H EGE luminescence; active compounds read high; 0 = fully inhibited enzyme, 1 = untreated enzyme; activation factor at 5 µM; 96,000 tested, under 10 active; AID 1025;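 active = activation factor of at least 2 at 5 µM in the primary screen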;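 also: 0 = wells with 2.5 mM tranylcypromine and 1 = vehicle-only wells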
Starred values were filed as active, the others as inactive; . = no result shown. This is a sample that favours compounds with a hit; in the whole collection about 27% have one here.

SMILES | Cav3 T inh | CYP2C19 inh | Pyk2 oligo antag | CYP2C9 inh | CYP2C9 activ | CYP2C19 activ
COC(=O)c1sccc1NC(=O)CN(C)NS(=O)(=O)c1ccc(Cl)cc1 | 0.693 | 15.3 | 0.35 | 11.1 | 0.9 | 0.8
c1ccc(C2CC(c3ccccc3)n3ncnc3N2)cc1 (centres undefined) | 0.088 | 93.2* | 0.57 | 45.3 | 0.5 | 0.1
COc1ccc(NS(=O)(=O)c2cccc3nsnc23)cc1OC | 0.201 | 82.2* | 0.49 | 16.9 | 0.8 | 0.2
COCC(C)NC(=O)c1cc(-c2ccc(O)cc2)on1 (centres undefined) | 0.0917 | 11.2 | . | -138.5 | 2.4* | 0.9
COc1ccc(Cn2c(CCC(=O)Nc3ccc(CC#N)cc3)nc3cccnc32)cc1 | 0.131 | 3.8 | -0.61 | 11.7 | 0.9 | 1
CCOC(=O)c1[nH]c2ccc(OC)cc2c1NC(=O)CCN1CCc2ccccc2C1 | -0.105 | 6.5 | -0.02 | 20.9 | 0.8 | 0.9
Cc1cccc(-c2nc(CSCC(=O)N3CCN(c4ccccn4)CC3)c(C)o2)c1 | -2.61 | 16.5 | 0.15 | 32.3 | 0.7 | 0.8
Cc1ccc(OCCCC(=O)Nc2nncs2)cc1 | 0.0168 | 88.2* | 0.76 | 74.3* | 0.3 | 0.1
CC1(C)CC(=O)c2c(-c3cccnc3)n[nH]c2C1 | 1.58 | 13.4 | -0.02 | -6.4 | 1.1 | 0.9
COc1ccc(S(=O)(=O)NCCCCCC(=O)NCCCN2CCOCC2)cc1 | 0.942 | 2.5 | -0.34 | 11.0 | 0.9 | 1
COc1ccc(OCCC(=O)OCc2c(C)noc2C)cc1 | 0.00935 | 28.2 | 1.52 | 36.0 | 0.6 | 0.7
O=S(=O)(NC1CC2CCC1C2)c1ccc2c(c1)OCCO2 (centres undefined) | -0.978 | 96.9* | -1.59 | 77.5* | 0.2 | 0
C=C(C)c1nc(N)nc(N)n1 | 1.1 | -2.3 | 0.05 | 3.2 | 1 | 1
O=C(O)C1CCCN(C(=O)NCc2ccccc2)C1 (centres undefined) | -0.0599 | -2.8 | -0.47 | 2.7 | 1 | 1
COc1cccc(C(=O)NCc2n[nH]c(=S)n2-c2cccc(C)c2)c1 | 0.385 | 46.1 | 0.19 | 8.1 | 0.9 | 0.5
Cc1cccc(C)c1NC(=O)CSCC(=O)c1ccc(O)c(O)c1 | 0.569 | -4.3 | -0.25 | -22.6 | 1.2 | 1
Cc1cc(Cl)ccc1NC(=O)CSc1nnc(Cc2cccs2)n1Cc1ccco1 | -7.65* | 61.2* | 0.03 | 48.7 | 0.5 | 0.4
COCc1cc(C)nc(N2CCN(Cc3ccccc3)CC2)c1C#N | 1.1 | 94.8* | -0.06 | 13.5 | 0.9 | 0.1
COc1ccc(/C=C2\SC(=O)N(CCNC(=O)C3CC(=O)N(c4ccccc4)C3)C2=O)cc1 (centres undefined) | 0.76 | 16.2 | 1.08 | 58.7* | 0.4 | 0.8
C#CCn1c(S(=O)(=O)Cc2ccc(F)cc2)nc(-c2ccccc2)c1-c1ccccc1 | -3.8* | 97.6* | -2.43 | 91.6* | 0.1 | 0
Cc1cc([N+](=O)[O-])ccc1NC(=S)NC(=O)Cc1ccccc1 | -1.33 | 16.8 | 0.3 | 3.6 | 1 | 0.8
COc1cc2cc(CN(C(=O)Nc3ccccc3)C3CCCC3)c(=O)[nH]c2cc1OC | 1.04 | 41.6 | 0.63 | 55.1* | 0.4 | 0.6
CC(=O)c1ccc(NC(=O)CSc2nnc(NC(=O)CN3CCOCC3)s2)cc1 | -1.07 | 5.7 | -0.29 | 66.8* | 0.3 | 0.9
CCC(C)NC(=O)Cn1cnc2sc(C)cc2c1=O (centres undefined) | 0.613 | 7.4 | -0.13 | 12.1 | 0.9 | 0.9
O=C(Nc1ccccn1)c1onc2c1CCCC2 | . | . | -0.49 | . | . | .
SMILES | Cav3 T inh | CYP2C19 inh | Pyk2 oligo antag | CYP2C9 inh | CYP2C9 activ | CYP2C19 activ
NNc1nnc(-c2ccccc2)c(-c2ccccc2)n1 | 0.244 | 87.9* | -1.95 | 79.4* | 0.2 | 0.1
OCCNCc1cc(Br)ccc1OCc1ccc(Cl)cc1Cl | -1.09 | . | 3 | . | . | .
COc1ccc(NC(=O)Cn2cc(C(=O)c3ccco3)c3ccccc32)cc1 | 0.963 | -11.1 | -3.01* | 9.5 | 0.9 | 1.1
COc1ccc(-n2c(C)cc(C(=O)Cn3nnc4ccccc4c3=O)c2C)cc1 | -1.86 | 60.0* | -0.59 | 83.3* | 0.2 | 0.4
CCNC(=O)N(C(=O)NCC)n1c(C)nnc1C | 0.529 | -8.8 | -0.56 | -9.4 | 1.1 | 1.1
CSc1nsc(SCC(=O)Nc2cccc(C(C)=O)c2)n1 | -0.172 | 31.6 | 0.26 | 51.2* | 0.5 | 0.7
Cc1cccc(OCCc2nnc(N)s2)c1C | 0.286 | -1.4 | 2.02 | -5.3 | 1.1 | 1
O=C(N/N=C/c1ccc(OC2CSC2)cc1)c1ccccc1 | 0.926 | -11.0 | -0.6 | 6.2 | 0.9 | 1.1
COC(=O)c1ccccc1NC(=S)NC(NC(=O)c1ccco1)C(Cl)(Cl)Cl (centres undefined) | -1.14 | 42.4 | 1.14 | 87.9* | 0.1 | 0.6
